# This is a sample that favours compounds with a hit; in the whole collection about 10% have one here.
# SW480 rereplic = A quantitative high throughput screen for small molecules that induce DNA re-replication in SW480 colon adenocarcinoma cells | SW480 DNA re-replication, Hoechst DNA content imaging, 48 h | Potency, µM (series often up to 46.1 µM), most hits filed as activators | actives 1.8% (n = 340,000) | AID 624297, 2012; also: nearly all actives have a fitted effect of over 55% in size
#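 DNA re-replication was detected as more nuclei of elevated Hoechst intensity after 48 hr exposure to compound (23 nL pinned per well of 250 cells).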
# MCF10A rerep = A quantitative high throughput screen for small molecules that induce DNA re-replication in MCF 10a normal breast cells; MCF 10A DNA re-replication, Hoechst nuclear intensity, 48 h; Potency, µM (top dose mostly 46.1 µM), most hits filed as activators; actives 2.9% (n = 350,000); AID 624296, 2012; also: nearly all actives have a fitted effect of over 50% in size
# VP16 counter = VP16 counterscreen qHTS for inhibitors of ROR gamma transcriptional activity. actives 3.5% (n = 310,000). Potency, µM (titrated, usually from 53.6 µM), hits mostly inhibitors. Drosophila S2 Gal4-VP16 UAS-luciferase, luminescence, 20 h. AID 2546, 2010;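 also: Gal4-VP16 expression switched on by copper sulfate through the metallothionein promoter; nearly all actives have a fitted effect of over 50% in size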
# RORgamma inh = qHTS for inhibitors of ROR gamma transcriptional activity; Nuclear receptor ROR-gamma (Mus musculus), P51450; Drosophila S2 Gal4-RORgamma UAS-luciferase reporter, 20 h; actives 5.4% (n = 310,000); Potency, µM (series often up to 53.6 µM), usual class: inhibitors; AID 2551, 2010; also: nearly all actives have a fitted effect of over 60% in size
# Target sequence (P51450 whole entry, looked up, the tested form may be a part): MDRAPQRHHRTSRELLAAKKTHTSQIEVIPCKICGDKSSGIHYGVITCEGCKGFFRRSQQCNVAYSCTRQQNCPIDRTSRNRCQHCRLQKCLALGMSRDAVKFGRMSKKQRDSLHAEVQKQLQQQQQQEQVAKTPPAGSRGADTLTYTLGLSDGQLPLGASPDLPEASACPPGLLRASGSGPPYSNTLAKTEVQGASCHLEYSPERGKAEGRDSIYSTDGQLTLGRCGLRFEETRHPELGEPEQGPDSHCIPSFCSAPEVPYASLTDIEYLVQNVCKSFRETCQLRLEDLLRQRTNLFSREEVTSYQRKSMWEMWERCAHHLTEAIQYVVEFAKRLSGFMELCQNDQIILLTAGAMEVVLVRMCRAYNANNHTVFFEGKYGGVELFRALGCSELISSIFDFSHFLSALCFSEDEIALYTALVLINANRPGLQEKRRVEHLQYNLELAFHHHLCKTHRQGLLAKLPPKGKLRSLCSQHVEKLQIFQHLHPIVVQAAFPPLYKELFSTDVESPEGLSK
#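 Compounds are pin-transferred onto Drosophila Schneider cells expressing a copper-inducible Gal4–ROR gamma transactivation domain fusion. After 1 hr, copper sulfate is added to 700 uM final; luciferase is read 20 hr later.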
# ELG1 repair inh = qHTS screen for small molecules that inhibit ELG1-dependent DNA repair in human embryonic kidney (HEK293T) cells expressing luciferase-tagged ELG1. HEK293T ELG1-luciferase reporter, luminescence, 16 h; DNA damage induced by 5-fluorouridine. Potency, µM (titrated, usually from 46.1 µM), hits mostly inhibitors. actives 2.3% (n = 330,000). AID 504467, 2011; also: nearly all actives have a fitted effect of over 55% in size
#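 Cells (2,000 per well) received 5-fluorouridine plus test compound or DMSO and were incubated 16 hr at 37 °C, 5% CO2. Luciferase activity was read by luminescence 30 min after ONE-Glo addition; signal suppression marked inhibition of damage-induced ELG1 function.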
# A number is an active result; i = inactive; ? = inconclusive; nt = not tested or not shown; [ ] = dose if it differs, or a comment. Calls follow the shape of the dose curve; as a rule, active = well fitted curve in the direction sought with a large enough effect; inconclusive = small, poorly fitted or top-dose-only effect, or another doubt; inactive = no such curve, though single readings can be large; an effect the other way counts as inactive or inconclusive.
SMILES,SW480 rereplic,MCF10A rerep,VP16 counter,RORgamma inh,ELG1 repair inh
CCC1(CC)NC(=O)N(CC(=O)Nc2ccc(-n3cnnn3)cc2)C1=O,i,i,nt,nt,i
CNc1cc(C)nc(N2CCOCC2)n1,i,i,i,i,i
C/C(=N\Nc1ccc2nncn2n1)c1cccs1,?,?,i,i,?
Fc1ccc(Cn2c(-c3cscn3)nc3ccccc32)c(Cl)c1,i,i,i,i,i
Clc1ccccc1CNCC1CCC(CNCc2ccccc2Cl)CC1 (centres undefined),nt,nt,i,i,nt
COc1ccc(-n2nc(C(=O)NCC(=O)N3CCCC3)c3ccccc3c2=O)cc1,i,i,i,i,i
Cc1ccc(C(=O)O/N=C(\N)c2ccccn2)cc1C,i,?,11µM,8.9µM,?
Cc1cccc(COCC(Cc2ccccc2)N2CCN(C(=O)c3cc(Cl)cc(Cl)c3)CCC2=O)c1 (centres undefined),18µM,23µM,i,?,?
NNc1nc2sc3c(c2c(=O)[nH]1)CCc1ccccc1-3,i,?,17.8µM,15.8µM,i
COc1cc(/C=C/C(=O)O)ccc1OS(=O)(=O)c1ccc(C)cc1,i,i,i,i,i
CC1(C)Cc2c(cnn2-c2ccc(F)cc2)C(NC(=O)C2CCC2)C1 (centres undefined),i,i,i,i,i
COc1ccc(C2=CC(=O)CC(c3ccc(OC)cc3)C2)cc1 (centres undefined),?,i,i,i,i
CCCCc1ccc(/C(C)=N/Nc2cc(N3CCOCC3)nc(C)n2)cc1,?,20.6µM,?,12.6µM,i
CCCCCN(C(=O)NC(=O)Nn1cnnc1)S(C)(=O)=O,i,i,i,i,i
O=C(N/N=C/C=C/c1ccccc1)c1ccncc1,i,i,7.1µM,2.8µM,?
S=c1[nH]nc(COc2ccccc2)n1/N=C/c1ccncc1,i,i,i,10µM,i
CCCC(=O)Nc1nc(C)c(-c2csc(Nc3cc(OC)ccc3OC)n2)s1,i,i,i,?,5.2µM
CONC(=O)C1CCN(C(=O)OCc2ccccc2)CC1,i,i,i,i,i
CCc1ccc(/C(C)=N/Nc2cc(Cl)nc(C)n2)cc1,i,i,i,i,i
COc1ccc(C(=O)NCC(c2cccs2)N2CCc3ccccc32)c(OC)c1 (centres undefined),i,i,nt,nt,?
Clc1cnccn1,nt,nt,i,i,nt
C/C(=N\NC(=O)c1ccoc1C)c1cccc2ccccc12,i,?,i,12.6µM,i
O=C(C(Br)=Cc1ccccc1)c1ccccc1,2.9µM,16µM,nt,nt,nt
CCc1ccccc1NC(=O)CN1CCN(C(=O)c2ccc(OCc3cn4ccccc4n3)cc2)CC1,i,i,nt,nt,6.51µM
Cc1ccc(-c2csc(=Nc3cccnc3)n2CCCN2CCCC2=O)cc1C,i,i,i,?,?
SMILES,SW480 rereplic,MCF10A rerep,VP16 counter,RORgamma inh,ELG1 repair inh
COC(=O)CSC1=C(C#N)C(c2ccc(C)o2)CC(=O)N1 (centres undefined),5.8µM,?,i,i,i
CCOc1cc(CN2CCN(c3cccc(C(F)(F)F)c3)CC2)ccc1OC,i,i,i,i,25.9µM
C[C@H](CO)N1C[C@H](C)[C@@H](CN(C)S(=O)(=O)c2cccs2)Oc2c(NC(=O)CCC(F)(F)F)cccc2C1=O,i[9.22 µM],i,nt,nt,i
C=CCN=C1S/C(=C\c2ccc(N(C)C)cc2)C(=O)N1CC=C,?,18.4µM,i,i,i
C/C(=N\NC(=O)c1cc(Br)ccc1O)c1ccccn1,?,?,0.28µM,0.4µM,?
COc1cc(CN2CCc3ccccc3C2)ccc1O,?,?,3.5µM,5.6µM,?
CCCc1ncc(C(O)(c2ccccc2)c2ccccc2)n1C,i,i,i,14µM,i
O=C(NCCc1ccccc1)c1coc(=O)c(Br)c1,10µM,?,i,i,?
Cc1cccc2nc(CSc3ccc(Cl)cc3)cn12,i,i,?,7.9µM,?
O=C1CC(Cc2ccccc2)C(=O)N1c1ncccn1 (centres undefined),i,i,i,i,?
S=C(Cc1ccccc1)Nc1ccccc1,i,i,nt,nt,nt
